Screens from PubChem BioAssay.
An excerpt weighted towards active compounds, which were near 0.55% of everything screened.
LDHA inh – inhibitors of human lactate dehydrogenase A | purified LDHA, NADH/diaphorase-resazurin fluorescence; hits give low values | actives 0.15% (n = 480,000) | activity change, % (values are at about 110 or 230 µM) | AID 1347041; in the data active = activity change below about -30%; inconclusive = mostly about -25% to -30%
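Remaining NADH was detected by diaphorase (0.133 mg/mL) converting 37 µM resazurin to fluorescent resorufin, read at 0 and 20 minutes. The preceding 5-minute room-temperature reaction used 2 nM LDHA, 0.2 mM sodium pyruvate and 0.06 mM NADH at pH 7.4.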
TSHR antag – blocks TSH signaling through the human TSH receptor; TSHR-expressing cells, TSH-stimulated cAMP HTRF, 2 h; hits give low values; activity change, negative = inhibition, % at 11.5 µM; actives 0.2% (n = 330,000); AID 504810;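 active = activity change below a set negative limit, meaning inhibition stronger than a set level, cut at about -70% in these data; inconclusive = activity change between two set negative limits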
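Cell-based HTRF cAMP assay; TSHR cells + compound, TSH EC80 (4nM final), 2 h, 37 deg C. Lysis with anti-cAMP cryptate and cAMP-d2, 30 min RT, read 665/620 nm.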
GRP78 ERSR act – inducers of ER stress response in human glioma cells. U87-MG GRP78 promoter luciferase reporter, 16 h. Potency, µM, actives largely listed as activators. actives 0.02% (n = 420,000). AID 602332; also: series mostly up to about 76 µM; nearly all actives have a fitted effect of over 35% in size
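Stably transfected U87-MG glioma cells carrying a GRP78-based luciferase sensor; 16 h compound incubation. Luminescence end-point read 10 min after Bright-Glo addition at room temperature.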
RGS4 inhibitor – inhibitors of human regulator of G protein signaling 4; AID 504845; actives 0.039% (n = 390,000); Transcreener GDP fluorescence polarization, RGS4-accelerated GTP hydrolysis; Potency, µM (titrated, usually from 114 µM), actives largely listed as inhibitors; also: nearly all actives have a fitted effect of over 75% in size
Target sequence (P49798 whole entry, looked up): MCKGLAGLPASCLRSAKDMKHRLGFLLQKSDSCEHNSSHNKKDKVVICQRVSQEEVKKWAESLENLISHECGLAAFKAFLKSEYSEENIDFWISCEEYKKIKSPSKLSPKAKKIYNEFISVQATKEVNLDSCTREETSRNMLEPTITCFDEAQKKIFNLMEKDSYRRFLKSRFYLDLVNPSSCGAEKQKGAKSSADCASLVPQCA
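MLSMR compounds (23 nl, pin-transferred) preincubated 10 min at room temperature with a 500nM (2x) first reagent, then RGS4 at 900nM (2x) plus Transcreener GDP mix added; fluorescence polarization (620/688 nm) read before and after 90 min at 30 °C.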
TCR act – activates T cell receptor signaling; primary human leukocytes, anti-CD3, IL-2 HTRF, 48 h; Potency, µM (titrated, usually from 9.22 µM), usual class: activators; 330,000 tested, under 10 active; AID 504894
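Using a-CD3 beads without co-stimulation, primary human leukocytes were exposed to compounds for 48 hr. An HTRF IL-2 kit measured the cytokine, with europium-to-d2 energy transfer producing emission at 665nm upon 320nm excitation.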
Akt phos inh – inhibitors of Akt phosphorylation; Neuro2A IGF-stimulated pAkt S473 HTRF, 20 min; hits give low values; activity change, % for hits at 50 µM; actives 0.32% (n = 360,000); in the data active = activity change below about -80%; inconclusive = mostly about -51% to -80%
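Neuro2A cells in DMEM with 0.5% FBS, overnight at 37 deg C, given compound at single 50 µM final, then IGF (6 nM final) for 20 min at 37 deg C. Lysed; phospho-Akt Ser473 by HTRF after 24 h, 665/615 ratio.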
Each line names hits and unclear results; the compound was inactive in the other large screens. Unless noted, calls follow the shape of the dose curve; as a rule, active = well fitted curve in the direction sought with a large enough effect; inconclusive = small, poorly fitted or top-dose-only effect, or another doubt; inactive = no such curve, though single readings can be large; an effect the other way counts as inactive or inconclusive.

CCN(CC)CCCN1C(=O)C(O)=C(C(=O)c2cc3ccccc3o2)C1c1ccccn1 (stereo not given)	Akt phos inh -94.6%
NC(=O)c1cc(Cc2ccccc2)sc1NC(=O)c1ccncc1	none (no result: TSHR antag, GRP78 ERSR act, RGS4 inhibitor, TCR act, Akt phos inh)
Cc1ccccc1CN1CCN(Cc2ccccc2C(F)(F)F)CC1	LDHA inh -38.6 (no result: TCR act)
CCOc1cccc(Cn2c(=O)c3sccc3n(CC(=O)N(C)C3CCCCC3)c2=O)c1	none (no result: TSHR antag, GRP78 ERSR act, RGS4 inhibitor, TCR act, Akt phos inh)
Clc1ccccc1Sc1cnc2ccccc2n1	Akt phos inh -90.6%
COc1ccc(CNC(=O)Cn2c(=O)c(CNc3ccc(C)cc3)cc3cc4c(cc32)OCCO4)cc1	none (no result: TSHR antag, GRP78 ERSR act, RGS4 inhibitor, TCR act, Akt phos inh)
Clc1ccc(Sc2cnc3ccccc3n2)cc1	Akt phos inh inconclusive (no result: TSHR antag)
COc1ccc(/C=N/NC(=O)c2cccc(Br)c2)cc1Cn1cc(Cl)cn1	Akt phos inh -103.1%
Fc1ccccc1N1CCN(CC2CC3C=CC2C3)CC1 (stereo not given)	none
CCN(CC)CCCN1C(=O)C(O)=C(C(=O)c2cc3cccc(OC)c3o2)C1c1ccncc1 (stereo not given)	Akt phos inh -89.8% (no result: TCR act)
Cc1ccc(NC(=O)CNc2nc(Nc3ccc(C)cc3)nc(Nc3ccc(C)cc3)n2)cc1	none (no result: TSHR antag, GRP78 ERSR act, RGS4 inhibitor, TCR act, Akt phos inh)
Cc1nc(N2CCN(S(=O)(=O)c3ccccc3C#N)CC2)c2c(-c3ccccc3)csc2n1	TSHR antag -79.2
O=C(Nc1ccc2nc(N3CCN(C4CCCCC4)CC3)cc(C(=O)O)c2c1)c1cccc(Cl)c1	none (no result: TSHR antag, GRP78 ERSR act, RGS4 inhibitor, TCR act, Akt phos inh)
S=c1[nH]nc(-c2cc(-c3ccccc3)n[nH]2)n1/N=C/c1ccc(Br)s1	LDHA inh -42.7, RGS4 inhibitor inconclusive
Oc1ccc(/C=C/c2nc(-c3ccc(F)cc3)cs2)cc1	none (no result: TSHR antag, GRP78 ERSR act, RGS4 inhibitor, TCR act, Akt phos inh)
Cc1ccc(C(C(=O)NC2CCCC2)N(Cc2cccnc2)C(=O)c2snc(C(N)=O)c2N)o1 (stereo not given)	Akt phos inh -118.6%
O=C(O)c1ccccc1-c1nc2ccccc2c(=O)[nH]1	Akt phos inh -105.3%
Cc1ccc(CN2CCC(N3CC(C)OC(C)C3)CC2)cc1 (stereo not given)	LDHA inh -32.5
Cc1cc(=O)[nH]c(SCn2nnc3ccccc3c2=O)n1	Akt phos inh -98.9%
COc1ccc2c(C)c(CC(=O)N(C)C3CCS(=O)(=O)C3)c(=O)oc2c1 (stereo not given)	none (no result: TSHR antag, GRP78 ERSR act, RGS4 inhibitor, TCR act, Akt phos inh)
CC(C)(C)c1ccc(S(=O)(=O)/C=C/C#N)cc1	GRP78 ERSR act inconclusive, RGS4 inhibitor 2.12µM (no result: TCR act, Akt phos inh)
CC1(CCc2ccccc2)NC(=O)N(CC(=O)N2CC(=O)Nc3ccccc32)C1=O (stereo not given)	TSHR antag -76.8
COc1cccc2cc(C(=O)C3=C(O)C(=O)N(CCCN(C)C)C3c3ccncc3)oc12 (stereo not given)	none (no result: LDHA inh, GRP78 ERSR act, RGS4 inhibitor, TCR act, Akt phos inh)
COc1ccccc1OCc1ccc(C(=O)OCC2CCCO2)o1 (stereo not given)	Akt phos inh -119.1%
Cn1ncc2c(N3CCN(c4ccccc4)CC3)nc(N3CCOCC3)nc21	none (no result: TSHR antag, GRP78 ERSR act, RGS4 inhibitor, TCR act, Akt phos inh)
C1=CC2CC1CC2CN1CCN(Cc2ccccc2)CC1 (stereo not given)	LDHA inh -31.6
CCc1ccccc1-n1nnnc1SCC(=O)Nc1ccc2nccnc2c1	none (no result: TSHR antag, GRP78 ERSR act, RGS4 inhibitor, TCR act, Akt phos inh)
COc1ccc(-n2nc3ccc(NC(=O)c4ccccc4Br)cc3n2)cc1	none (no result: TSHR antag, GRP78 ERSR act, RGS4 inhibitor, TCR act, Akt phos inh)
Cc1cccc(CN2CCC(CNC(=O)Nc3cn(CC(C)C)c(=O)c4ccccc34)CC2)c1	none (no result: TSHR antag, GRP78 ERSR act, RGS4 inhibitor, TCR act, Akt phos inh)
CC(=O)Nc1ccc(Cc2ccncc2)cc1	Akt phos inh -112.8%
Cc1ccc(NC(=O)CS(=O)CC(=O)Nc2ccc(N3CCOCC3)cc2)cc1Cl (stereo not given)	LDHA inh -30.7 (no result: TCR act)
O=C(Nc1ccncc1)c1cn(-c2ccccc2)nc1-c1cccs1	TSHR antag -75.5
CCOCC(=O)Nc1ccc(C)c(Cl)c1	Akt phos inh -128.9%
O=C(Nc1nccs1)c1cn(-c2ccccc2)nc1-c1ccncc1	none
O=C(NCCS(=O)(=O)N1CCN(c2ccccc2)CC1)C1CC(=O)N(c2ccccc2)C1 (stereo not given)	TSHR antag -135.2 (no result: Akt phos inh)
CN(C)c1ccc(C(C(=O)NC2CCCC2)N(Cc2cccnc2)C(=O)c2snc(C(N)=O)c2N)cc1 (stereo not given)	none
